High-throughput results: PubChem BioAssay, National Center for Advancing Translational Sciences (NCATS)
IL-1B inflam inh: blocks inflammasome-driven IL-1 beta release. activity change, % at 57.5 µM. THP-1 LPS/ATP IL-1B secretion, AlphaLISA, 16 h; active compounds read low. 360,000 compounds, 4.7% hits. AID 743279; in the data active means activity change below about -50%; inconclusive means mostly about -30% to -49%; further: on the % scale 0 is the no-effect control and ±100 the full control effect
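Secreted IL-1B measured by AlphaLISA bead assay after 16 h compound exposure of THP-1 cells; compounds (final up to 57.5 uM) added 1 h before LPS (250 ng/mL) and ATP (1.25 mM) stimulation; lower signal means less secretion.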
ASM inhibitor: inhibitors of human secretory acid sphingomyelinase. P17405. placental ASM, HMU-PC fluorogenic substrate, 60 min. Potency, µM (top dose mostly 57.5 µM), for inactives: top-dose activity change, negative = inhibition, usual class: inhibitors. 340,000 compounds, 0.006% hits. AID 504937; further: potency means the concentration at half of the fitted maximal effect
Target sequence (P17405 47-631 limits assumed): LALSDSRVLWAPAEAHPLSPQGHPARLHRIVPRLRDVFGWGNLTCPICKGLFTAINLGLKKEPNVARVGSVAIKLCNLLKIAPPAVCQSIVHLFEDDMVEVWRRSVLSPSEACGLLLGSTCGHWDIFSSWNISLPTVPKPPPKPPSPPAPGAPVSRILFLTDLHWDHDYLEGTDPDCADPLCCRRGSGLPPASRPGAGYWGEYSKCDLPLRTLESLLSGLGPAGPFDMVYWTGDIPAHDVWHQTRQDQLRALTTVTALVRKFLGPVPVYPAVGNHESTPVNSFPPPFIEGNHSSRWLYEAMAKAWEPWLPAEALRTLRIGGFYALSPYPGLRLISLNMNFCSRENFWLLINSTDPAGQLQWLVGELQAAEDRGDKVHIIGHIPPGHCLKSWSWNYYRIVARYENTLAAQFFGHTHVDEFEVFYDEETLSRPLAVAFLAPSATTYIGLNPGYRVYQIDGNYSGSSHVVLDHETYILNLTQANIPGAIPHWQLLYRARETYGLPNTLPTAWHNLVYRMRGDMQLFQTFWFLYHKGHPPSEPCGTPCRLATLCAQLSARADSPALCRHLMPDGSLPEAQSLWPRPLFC
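Human placenta-derived ASM enzyme was preincubated with compound for 10 minutes at room temperature, then given fluorogenic substrate HMU-PC0 (9 uM final) for 60 minutes at 37 °C; a pH 10 stop preceded fluorescence reading at Ex 386/Em 447 nm.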
DT40 TDP1 no CPT: qHTS for Inhibitors of human tyrosyl-DNA phosphodiesterase 1 (TDP1): qHTS in cells in absence of CPT. DT40 Tdp1-/- hTDP1 cells, no CPT, ATP luminescence, 48 h. Potency, µM (titrated, usually from 46.2 µM), inactives show top-dose activity change, negative = growth inhibition, usual class: inhibitors. 420,000 compounds, 15% hits. AID 686978, 2013; further: potency means the concentration at half of the fitted maximal effect; on the % scale 0 is the no-effect control and ±100 the full control effect; nearly all actives have a fitted effect of over 55% in size
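Luminescent ATP content (CellTiter-Glo) served as the growth readout. Knockout chicken DT40 cells expressing human TDP1 were exposed to compounds without camptothecin for a minimum 48 hr at 37 °C.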
DT40 TDP1 CPT: growth inhibition of DT40 Tdp1-/-;hTDP1 cells with camptothecin (screen for TDP1 inhibitors) | chicken DT40 Tdp1-/-;hTDP1 cells + 20 nM CPT, ATP luminescence, 48 h | Potency, µM (top dose mostly 46.2 µM), inactives show at the top dose activity change, negative = growth inhibition, most hits filed as inhibitors | 420,000 compounds, 12% hits; further: potency means the concentration at half of the fitted maximal effect; on the % scale 0 is the no-effect control and ±100 the full control effect; nearly all actives have a fitted effect of over 55% in size
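Chicken DT40 Tdp1-/- cells complemented with human TDP1, 400 cells/well, exposed to compounds plus 20 nM camptothecin for at least 48 h at 37 C; viability read as ATP content by CellTiter-Glo luminescence.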
HepG2 viability: counter-screen for TGF-b inhibitors: cytotoxicity in HepG2 cells; 410,000 compounds, 0.76% hits; HepG2 CAGA-GFP viability, ATP luminescence, 18 h; Potency, µM (highest dose often 46.1 µM), for inactives: top-dose activity change, negative = cytotoxicity, usual class: cytotoxic; further: potency means the concentration at half of the fitted maximal effect
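CellTiter-Glo luminescence gave cytotoxicity after 18 hours at 37 degrees C. The cells were HepG2 CAGA-GFP in 1% FBS DMEM, stimulated with 500 pg/mL TGF-beta after compound addition. %Activity was normalised to no-cell wells (complete cell-killing) and DMSO (no toxicity), and curves were fitted and classified.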
TGFb inhibitor: blocks TGF-b signaling. HepG2 CAGA-GFP TGF-b/SMAD3 reporter, GFP fluorescence, 18 h; TGF-beta stimulated, 500 pg/mL final. Potency, µM (series often up to 46.1 µM), for the others: at the top dose activity, negative = inhibition, most hits filed as inhibitors. 410,000 compounds, 1.2% hits; further: potency means the concentration at half of the fitted maximal effect; on the % scale 0 is the no-effect control and ±100 the full control effect; nearly all actives have a fitted effect of over 65% in size
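HEPG2 CAGA-GFP, 1000 cells/well; 2 h settle, 37 C; cpd via pin tool; TGF-b 500 pg/mL final; 18 h, 37 C; GFP imaging ex488/em500-530; %Activity normalised to -TGF-b and +DMSO controls; CRC fit, curve class.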
Numbers without * were called inactive; u = inconclusive; x = no result shown; [ ] = another dose, or the depositor's remark. Rows were chosen to be rich in hits. Some 19% of all compounds tested hit in one or more screens of this group. Unless noted, the call rests on the fitted dose curve; in most records, active means well fitted curve in the direction sought with a large enough effect; inconclusive means small, poorly fitted or top-dose-only effect, or another doubt; inactive means no such curve, though single readings can be large; an effect the other way counts as inactive or inconclusive.

SMILES | IL-1B inflam inh | ASM inhibitor | DT40 TDP1 no CPT | DT40 TDP1 CPT | HepG2 viability | TGFb inhibitor
COc1ccc(C(C)=O)cc1CSc1nc2cc(C(=O)O)ccc2c(=O)n1Cc1ccccc1 | 0 | 16% | u | -29% | -11% | -12%
O=C(NCCc1ccncc1)c1cnn(-c2ncc3c(n2)-c2ccccc2CCC3)c1C1CC1 | x | x | u | 12%[9.04 µM] | x | x
Cc1cc(C)cc(Cn2cc(CN3CC(N4CCN(Cc5ccccc5F)CC4)CS3(=O)=O)nn2)c1 (stereo not drawn) | 14 | x | u | u | x | x
CCc1cc2c(cc3c(=O)n(CC(=O)N4CCC(C)CC4)nc(CC)n32)s1 | x | x | u | 16µM* | -2% | u
COC(=O)c1c(NC(=O)c2c(OC)cccc2OC)sc2c1CCCC2 | x | x | u | u | -34% | u
CC(CCc1ccccc1)NC(=O)CCCn1ncn2c(cc3occc32)c1=O (stereo not drawn) | -5 | 0% | -10% | -1% | 5% | 11%
Nc1cccc(C(=O)OCC(=O)Nc2cccc3c2C(=O)c2ccccc2C3=O)c1 | -18 | 3% | 12µM* | u | 6% | -11%
O=C(CCS(=O)(=O)c1ccc(Cl)cc1)NCCN1C(=O)S/C(=C\c2ccccc2F)C1=O | 0 | -8% | 16µM* | u | -7% | -7%
Cc1sc2nc(CN3CCCCC3)nc(N3CCN(C(=O)c4ccco4)CC3)c2c1C | 8 | -2% | -4% | u | -1% | 4%
CCCNC(=O)c1ccccc1C(=O)NC1(C(=O)NCCC)CCCC1 | 0 | 0% | 4% | 27% | -4% | 2%
Cc1cc2c(OCC(O)CNCc3ccco3)cccc2[nH]1 (stereo not drawn) | -19 | -7% | 16% | -17% | -9% | 0%
Cc1cc(C)cc(NC(=O)C(c2ccccc2)N2CCN(CC(=O)NC3CC3)CC2)c1 (stereo not drawn) | 7 | 4% | -30% | -18% | -18% | u
O=C(COC(=O)c1cccc(S(=O)(=O)N2CCCC2)c1)Nc1ccccc1C(F)(F)F | 24 | -1% | -1% | -5% | -9% | -16%
Cn1nc(C(=O)NCCc2ccc(Cl)cc2)c2c1-c1ccccc1S(=O)(=O)C2 | -5 | 0% | 29µM* | u | -1% | 1%
CC1Cc2ccccc2N1C1=NS(=O)(=O)c2ccccc21 (stereo not drawn) | -27 | -2% | -19% | -10% | -29% | 0%
COc1ccc(Cc2noc(CN3CCN(C4CCc5ccccc5C4)CC3)n2)cc1OC (stereo not drawn) | -18 | 3% | 21µM* | u | -1% | 2%
COC(c1ccccc1)(c1ccccc1)C(Oc1nccc(C)n1)C(=O)O (stereo not drawn) | 18 | 1% | 4% | 10% | 3% | 2%
COc1ccc(NC(=O)c2cccc3c2C(=O)N(C2CCCCC2)C3)cc1 | -28 | -20% | 18µM* | 18µM* | -1% | -5%
O=C(CCCc1nc(-c2ccc(Cl)cc2)no1)NCc1ccco1 | x | x | 12µM* | 7.3µM* | -20% | -19%
COc1ccc2[nH]cc(CCNc3cc(-c4ccc5c(c4)OCO5)ncn3)c2c1 | x | x | 21µM* | u | x | x
O=S(=O)(c1ccc(OCC2CO2)cc1)c1ccc(OCC2CO2)cc1 (stereo not drawn) | -29 | 0% | 2.1µM* | 1.8µM* | -64% | u
Cc1cccc(S(=O)(=O)N2CCCc3ccccc32)c1 | 34 | 2% | u | 26µM* | -12% | -6%
O=C(CN1CCN(c2ccccn2)CC1)Nc1ccccc1Br | 19 | -1% | u | u | -5% | u
COc1cccc(C(=O)Nc2ccccc2-c2nc(-c3ccc(C)cc3)no2)c1 | x | x | -10% | 0% | 1% | 0%
Cc1ccc(Nc2nc(N3CCOCC3)nc(N3CCOCC3)n2)cc1 | x | -3% | 18µM* | 18µM* | -32% | 2%
SMILES | IL-1B inflam inh | ASM inhibitor | DT40 TDP1 no CPT | DT40 TDP1 CPT | HepG2 viability | TGFb inhibitor
CCCCCCCCCCCC(=O)NC1CCS(=O)(=O)C1 (stereo not drawn) | -15 | -18% | u | u | 23% | -23%
CN(CCCNC(=O)C1CCC(=O)N1Cc1ccccc1Cl)c1ccccc1 (stereo not drawn) | -12 | 5% | u | -21% | -16% | -2%
CCOc1cccc(NC(=O)C2CC(=O)N(C)C(=Nc3ccc(F)cc3)S2)c1 (stereo not drawn) | x | x | u | u | -28% | u
Cn1c(=S)c2[nH]c(SCc3cccnc3)nc2n(C)c1=O | 43 | 2% | u | u | -5% | u
Cc1cccc(Cn2c(C(C)O)nc3ccccc32)c1 (stereo not drawn) | 16 | -4% | -24% | -9% | -3% | -19%
Cc1ccsc1/C=N\NC(=O)c1n[nH]c2c1CCC2 | 9 | 5% | 3.3µM* | 3.3µM* | -38% | 4%
COc1ccc(NC(=O)CN(c2ccccc2)S(=O)(=O)c2ccccc2)c(OC)c1 | 10 | -3% | u | u | 6% | 6%
COc1cc2c(cc1OC)-c1nnc(-c3ccco3)n1C1(CCCC1)C2 | -22 | -2% | 18µM* | u | -13% | 6%
Cc1cc(NCCCN2CCOCC2)n2nc(C)c(-c3ccc(F)cc3)c2n1 | -57* | 1% | 16µM* | u | -42% | -1%
Cc1ccc2nc(-c3c[nH]c4ccccc34)c(Nc3ccccc3)n2c1 | x | x | u | 16µM* | -19% | 30%
CC1CCC(NC(=O)CCS(=O)(=O)c2ccc3c(c2)CC(C)N3C(=O)C2CC2)CC1 (stereo not drawn) | 0 | -2% | -26% | u | -2% | 3%
CCOC(=O)N1CCN(S(=O)(=O)c2cc(C)c(C)cc2C)CC1 | -4 | 0% | u | u | -53% | -23%
O=C(NC1CCCCCC1)C(=S)N1CCOCC1 | -7 | 0% | 16µM* | u | -23% | -30%
Nc1ncnc2c1ncn2[C@@H]1O[C@H](CNCc2cccc(C#Cc3ccccc3)c2)[C@@H](O)[C@H]1O | -4 | 0% | u | 15µM* | 9% | -1%
CC(=O)c1cccc(NC(=O)c2ccc3nc(C(C)C)oc3c2)c1 | x | x | 16µM* | u | -16% | -18%
Cc1ccc(C(=O)c2cc([N+](=O)[O-])ccc2N2CCOCC2)cc1C | 0 | -18% | 0.73µM* | 1.5µM* | 17% | u
